Where “and” joins values, the source holds several entries; their conditions need not be identical. Equal entries are not always repeated. Results filed as inconclusive are left out. Where a structure was tested more than once in an assay, its records may differ in their call. Calls of active or inactive are those of the source. Calls come from the whole dose curve; as a rule, active = well fitted curve in the direction sought with a large enough effect in the repeat runs; inconclusive = weak or mixed curves; inactive = no such curve, though single readings can be large; an effect the other way counts as inactive or inconclusive.
How the values were obtained:
[1] = A CellTox Green Cytotoxicity Assay to monitor cytotoxicity in HEK293 cells - 40 hour (AID 1224871); note: nearly all actives have a fitted effect of over 45% in size; note: potency is the fitted concentration of half-maximal effect
In short: (§1)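 HEK293 cells, 600/well, were preincubated 5 hours and then exposed to compounds at 37 C for up to 40 hours. A cell-impermeant cyanine dye staining dead-cell DNA was read by fluorescence at 0, 8, 16, 24, 32 and 40 h time points.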

[2] = qHTS RealTime-Glo MT Cell Viability Assay in HEK293 cells - 16 hour (AID 1224872); note: nearly all actives have a fitted effect of over 50% in size; note: potency is the fitted concentration of half-maximal effect
In short: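 Homogeneous bioluminescent viability format in HEK293 cells (600 cells/well). Following 5 h at 37 C/5% CO2, 23 nL compound was pintooled; the signal was measured repeatedly during 40 h incubation.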

[3] = qHTS RealTime-Glo MT Cell Viability Assay in HepG2 cells - 8 hour (AID 1224873); note: nearly all actives have a fitted effect of over 55% in size
In short: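 Real-time viability: cells seeded at 600 per well together with NanoLuc and cell-permeant prosubstrate, compounds added after 5 h incubation. Luminescence tracked at 0, 8, 16, 24, 32 and 40 h of exposure.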

[4] = qHTS RealTime-Glo MT Cell Viability Assay in HEK293 cells - 40 hour (AID 1224874); settings: RealTime-Glo luminescence; max response: stronger effect = lower value; note: nearly all actives have a fitted effect of over 50% in size; note: potency is the fitted concentration of half-maximal effect
In short: (§2)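 600 cells/well were plated with the nonlytic NanoLuc/prosubstrate reagent, pre-incubated 5 h, then given 23 nL of compound in DMSO. Incubation at 37 C for 40 h, with luminescence from viable-cell-reduced substrate read repeatedly from 0 h.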

[5] = A CellTox Green Cytotoxicity Assay to monitor cytotoxicity in HEK293 cells - 24 hour (AID 1224875); note: nearly all actives have a fitted effect of over 45% in size; note: potency is the fitted concentration of half-maximal effect
In short: as §1

[6] = A CellTox Green Cytotoxicity Assay to monitor cytotoxicity in HepG2 cells - 16 hour (AID 1224876); note: nearly all actives have a fitted effect of over 45% in size; note: potency is the fitted concentration of half-maximal effect
In short: (§3)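 HepG2 cells, 600/well, preincubated 5 h with CellTox Green dye, then exposed to Tox21 compounds in DMSO at 37 C for up to 40 h. Dead-cell DNA fluorescence read at the indicated time point.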

[7] = qHTS RealTime-Glo MT Cell Viability Assay in HepG2 cells - 32 hour (AID 1224877); note: nearly all actives have a fitted effect of over 55% in size; note: potency is the fitted concentration of half-maximal effect
In short: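 Cell number in HepG2 cultures estimated from NanoLuc luminescence generated by metabolic reduction of a prosubstrate by living cells. The homogeneous, nonlytic format allowed repeated reads at 0, 8, 16, 24, 32 and 40 h of compound exposure.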

[8] = A CellTox Green Cytotoxicity Assay to monitor cytotoxicity in HepG2 cells - 24 hour (AID 1224878); note: nearly all actives have a fitted effect of over 45% in size; note: potency is the fitted concentration of half-maximal effect
In short: as §3

[9] = A CellTox Green Cytotoxicity Assay to monitor cytotoxicity in HepG2 cells - 40 hour (AID 1224879); note: nearly all actives have a fitted effect of over 40% in size; note: potency is the fitted concentration of half-maximal effect
In short: as §3

[10] = qHTS RealTime-Glo MT Cell Viability Assay in HEK293 cells - 0 hour (AID 1224880)
In short: as §2
% is set by controls: 0 for no effect and ±100 for the full control effect.

CCCCCCCCCCCO
inactive: Potency [1] | Potency [2] | Potency [3] | max response [4] -2.32% and 0.908% | Potency [5] | Potency [6] | Potency [7] | Potency [8] | Potency [9] | Potency [10]

CC(C)=CCC/C(C)=C\CO
inactive: Potency [1] | Potency [2] | Potency [3] | max response [4] 0.916% and 13.7% | Potency [5] | Potency [6] | Potency [7] | Potency [8] | Potency [9] | Potency [10]

CC(C)OC=O
inactive: Potency [1] | Potency [2] | Potency [3] | max response [4] 5.62% and -7.32% | Potency [5] | Potency [6] | Potency [7] | Potency [8] | Potency [9] | Potency [10]

c1cc(-c2ccncc2)ccn1
inactive: Potency [1] | Potency [2] | Potency [3] | max response [4] -8.48% and 4.82% | Potency [5] | Potency [6] | Potency [7] | Potency [8] | Potency [9] | Potency [10]

CCCCC/C=C/C=C/C=O
active: Potency [1] 54.5 µM | Potency [9] 54.9 µM
inactive: Potency [2] | Potency [3] | max response [4] -25% | Potency [5] | Potency [6] | Potency [7] | Potency [8] | Potency [10]

CN1C(C(=O)Nc2ccccn2)=C(O)c2ccccc2S1(=O)=O
inactive: Potency [1] | Potency [2] | Potency [3] | max response [4] 10.9% and -0.648% | Potency [5] | Potency [6] | Potency [7] | Potency [8] | Potency [9] | Potency [10]

c1ccc2cc(Nc3ccc(Nc4ccc5ccccc5c4)cc3)ccc2c1
inactive: Potency [1] | Potency [2] | Potency [3] | max response [4] 5.1% and 1.69% | Potency [5] | Potency [6] | Potency [7] | Potency [8] | Potency [10]
inactive and 12.3 µM (active): Potency [9]

O=C(O)c1ccccc1Nc1cccc(C(F)(F)F)c1
inactive: Potency [1] | Potency [2] | Potency [3] | max response [4] -19.7% and -3.43% | Potency [5] | Potency [6] | Potency [7] | Potency [8] | Potency [9] | Potency [10]

O=c1oc(=O)c2cc3c(=O)oc(=O)c3cc12
inactive: Potency [1] | Potency [2] | Potency [3] | max response [4] 5.31% and 2.56% | Potency [5] | Potency [6] | Potency [7] | Potency [8] | Potency [9] | Potency [10]

O=C=Nc1ccc(Cc2ccc(N=C=O)cc2)cc1
inactive: Potency [1] | Potency [2] | Potency [3] | max response [4] -12.4% and 1.24% | Potency [5] | Potency [6] | Potency [7] | Potency [8] | Potency [9] | Potency [10]

NC=O
inactive: Potency [1] | Potency [2] | Potency [3] | max response [4] -1.02% and -20.4% | Potency [5] | Potency [6] | Potency [7] | Potency [8] | Potency [9] | Potency [10]

CN(C)c1nc(N(C)C)nc(N(C)C)n1
inactive: Potency [1] | Potency [2] | Potency [3] | max response [4] -18.5% and -1.64% | Potency [5] | Potency [6] | Potency [7] | Potency [8] | Potency [9] | Potency [10]

Cc1c(C(N)=O)cc([N+](=O)[O-])cc1[N+](=O)[O-]
inactive: Potency [1] | Potency [2] | Potency [3] | max response [4] 1.58% and 7.25% | Potency [5] | Potency [6] | Potency [7] | Potency [8] | Potency [9] | Potency [10]

O=S(=O)(O)c1ccc(O)cc1
inactive: Potency [1] | Potency [2] | Potency [3] | max response [4] 9.46% and 3.12% | Potency [5] | Potency [6] | Potency [7] | Potency [8] | Potency [9] | Potency [10]

CC(=O)CC/C=C(\C)CCC=C(C)C
inactive: Potency [1] | Potency [2] | Potency [3] | max response [4] 1.02% and 0.97% | Potency [5] | Potency [6] | Potency [7] | Potency [8] | Potency [9] | Potency [10]

O=C(OCc1ccccc1)c1ccccc1O
inactive: Potency [1] | Potency [2] | Potency [3] | max response [4] -14.6% and -4.96% | Potency [5] | Potency [6] | Potency [7] | Potency [8] | Potency [9] | Potency [10]

Cc1ccc(C)c(O)c1C
inactive: Potency [1] | Potency [2] | Potency [3] | max response [4] 1.3% and 2.18% | Potency [5] | Potency [6] | Potency [7] | Potency [8] | Potency [9] | Potency [10]

CCCCC(CC)COCC1CO1 (stereo not given)
inactive: Potency [1] | Potency [2] | Potency [3] | max response [4] 1.02% and 0.683% | Potency [5] | Potency [6] | Potency [7] | Potency [8] | Potency [9] | Potency [10]

O=Cc1ccccc1O
inactive: Potency [1] | Potency [2] | Potency [3] | max response [4] 3.18% and 0.0852% | Potency [5] | Potency [6] | Potency [7] | Potency [8] | Potency [9] | Potency [10]

CCOC(=O)C(C#N)=C(c1ccccc1)c1ccccc1
inactive: Potency [1] | Potency [2] | Potency [3] | max response [4] -18.4% and -13.3% | Potency [5] | Potency [6] | Potency [7] | Potency [8] | Potency [9] | Potency [10]

Cc1cc2nc3c(=O)[nH]c(=O)nc-3n(C[C@H](O)[C@H](O)[C@H](O)CO)c2cc1C
active: Potency [1] 43.2 µM and 40.5 µM and 10.4 µM | Potency [5] 48.5 µM and 40.5 µM and 11.7 µM | Potency [6] 43.2 µM and 40.5 µM and 11.7 µM | Potency [8] 43.2 µM and 40.5 µM and 11.7 µM | Potency [9] 43.2 µM and 40.5 µM and 11.7 µM
inactive: Potency [2] | Potency [3] | max response [4] -7.07% and -0.427% and -0.0783% | Potency [7] | Potency [10]

CC(C(=O)O)c1cccc(C(=O)c2ccccc2)c1 (stereo not given)
inactive: Potency [1] | Potency [2] | Potency [3] | max response [4] 9.55% and 2.14% | Potency [5] | Potency [6] | Potency [7] | Potency [8] | Potency [9] | Potency [10]

Clc1nc(Cl)c(Cl)c(Cl)c1Cl
inactive: Potency [2] | Potency [3] | max response [4] 1.46% and 24.5% | Potency [5] | Potency [6] | Potency [7] | Potency [8] | Potency [9] | Potency [10]
43.9 µM (active) and inactive: Potency [1]

CC(C)OB(OC(C)C)OC(C)C
inactive: Potency [1] | Potency [2] | Potency [3] | max response [4] -5.59% and -12.5% | Potency [5] | Potency [6] | Potency [7] | Potency [8] | Potency [9] | Potency [10]

O=C(COc1ccc(Cl)cc1)N1CCN(Cc2ccc3c(c2)OCO3)CC1
38.9 µM (active) and inactive: Potency [2]
active: Potency [4] 38.9 µM
inactive: Potency [1] | Potency [3] | Potency [5] | Potency [6] | Potency [7] | Potency [8] | Potency [9] | Potency [10]

COc1cccc2c1C(=O)c1c(O)c3c(c(O)c1C2=O)C[C@@](O)(C(=O)CO)C[C@@H]3O[C@H]1C[C@H](N)[C@H](O)[C@H](C)O1
inactive and 21.3 µM (active): Potency [6] | Potency [8]
inactive: Potency [1] | Potency [3] | Potency [5] | Potency [9] | Potency [10]
active: Potency [2] 346 nM | Potency [4] 97.6 nM and 190 nM | Potency [7] 0.952 µM

COc1cc([C@@H]2c3cc4c(cc3[C@H](O)[C@H]3COC(=O)[C@H]23)OCO4)cc(OC)c1OC
inactive: Potency [1] | Potency [2] | Potency [3] | Potency [5] | Potency [6] | Potency [7] | Potency [8] | Potency [9] | Potency [10]
active: Potency [4] 0.0489 µM

COC(=O)CCC(=O)OC
inactive: Potency [1] | Potency [2] | Potency [3] | max response [4] -3.79% and 17.6% | Potency [5] | Potency [6] | Potency [7] | Potency [8] | Potency [9] | Potency [10]

CCCCOCCOCCO
inactive: Potency [1] | Potency [2] | Potency [3] | max response [4] 0.043% and 0.397% | Potency [5] | Potency [6] | Potency [7] | Potency [8] | Potency [9] | Potency [10]

C/C=C/C(=O)O
inactive: Potency [1] | Potency [2] | Potency [3] | max response [4] 2.91% and 4.68% | Potency [5] | Potency [6] | Potency [7] | Potency [8] | Potency [9] | Potency [10]

CN(C)C(=N)N=C(N)N
inactive: Potency [1] | Potency [2] | Potency [3] | max response [4] 2.54% and 1.8% | Potency [5] | Potency [6] | Potency [7] | Potency [8] | Potency [9] | Potency [10]

CC(=O)c1ccccn1
inactive: Potency [1] | Potency [2] | Potency [3] | max response [4] 3.52% and 4.42% | Potency [5] | Potency [6] | Potency [7] | Potency [8] | Potency [9] | Potency [10]

O=C(c1ccccc1)c1ccc(O)cc1O
inactive and 38.9 µM (active): Potency [8]
inactive: Potency [1] | Potency [2] | Potency [3] | max response [4] -11.1% and -19.8% | Potency [5] | Potency [6] | Potency [7] | Potency [10]
inactive and 43.6 µM (active): Potency [9]

Cc1ccc(C(=O)c2cc(O)c(O)c([N+](=O)[O-])c2)cc1
49 µM (active) and inactive: Potency [9]
inactive: Potency [1] | Potency [2] | Potency [3] | Potency [5] | Potency [6] | Potency [7] | Potency [8] | Potency [10]
active: Potency [4] 49 µM

CC(C)OC(=O)C(C)(C)Oc1ccc(C(=O)c2ccc(Cl)cc2)cc1
inactive: Potency [1] | Potency [3] | Potency [5] | Potency [6] | Potency [7] | Potency [8] | Potency [9] | Potency [10]
active: Potency [2] 21.9 µM and 16.9 µM | Potency [4] 24.5 µM and 19 µM

OC(CCl)CCl
inactive: Potency [1] | Potency [2] | Potency [3] | max response [4] 2.58% and 9.25% | Potency [5] | Potency [6] | Potency [7] | Potency [8] | Potency [9] | Potency [10]

Source: PubChem BioAssay (Tox21)
